# The campaign covered roughly 330,000 compounds. About 1,900 (0.58%) were called active. Inconclusive results (about 4%) are left out. The list is a sample of the results. Entries with a potency or affinity are not part of this list. A number with no mark means an inactive call. Rule as the data show it: inconclusive = inhibition above about 70% without an active follow-up result; inactive = below that.
# Experiment: M. tuberculosis growth inhibition, HTS (AID 449762);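 also: bacterial growth assessed after seven days of incubation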
# Details: M. tuberculosis H37Rv growth inhibition, 7H9 media; at 25 µM; stronger effect = higher value
row,SMILES,inhibition
1,CC(NC(=O)/C(C#N)=C/c1cccs1)c1ccccc1 (configuration not stated),-1.56%
2,Clc1ccc2c(c1)C(c1ccccc1Cl)=NCc1nnc(Br)n1-2,6.91%
3,CCOCCN1CCN(c2nnc3n2-c2ccc(Cl)cc2C(c2ccccc2Cl)=NC3)CC1,4.83%
4,Cn1c(=O)c2c(nc(SCCN3CCOCC3)n2C)n(C)c1=O,1%
5,O=C(CCc1ccc(Oc2cc([N+](=O)[O-])cc([N+](=O)[O-])c2)cc1)NC1CCCC1,30.8%
6,O=C(c1ccc(Oc2ccc([N+](=O)[O-])cc2)cc1)N1CCCCCC1,20.3%
7,Cc1cc(C)nc(OC(C(=O)O)C(OCC(C)C)(c2ccccc2)c2ccccc2)n1 (configuration not stated),-3.41%
8,Cc1cccc(C(=O)NC2CC(C)(C)NC(C)(C)C2)c1,-6.34%
9,Cc1ccc(S(=O)(=O)/N=C2/NC(=O)/C(=C/c3ccc(Br)o3)S2)cc1,-2.8%
10,COC(=O)c1ccc(CSc2nnc(CNC(=O)c3ccccc3F)o2)o1,4.26%
11,CCc1c(C2(O)CCCCC2)[nH]c2ccc(C#N)cc12,5.4%
12,Cc1c(C2(O)CCCCC2)[nH]c2cc(C(F)(F)F)ccc12,15.3%
13,Cc1nn(S(=O)(=O)c2ccc(C(C)C)cc2)c(C)c1S(=O)(=O)N1CCOCC1,-4.31%
14,Cc1nn(CC(=O)NCCCN2C(C)CCCC2C)c(=O)c2cc3occc3n12 (configuration not stated),5.96%
15,CCCc1nc([N+](=O)[O-])c(S(=O)(=O)c2ccccc2)n1CC(C)C,10%
16,CCCn1c(CC)nc([N+](=O)[O-])c1Sc1ccc(C)cc1,-12%
17,CN(CC(=O)Nc1ccc(OC(F)(F)F)cc1)C(=O)/C=C/c1ccco1,5.57%
18,Cc1ccc(NC(=O)CN(C)C(=O)/C=C/c2ccc3c(c2)OCO3)cc1,6.72%
19,CCCCc1c(O)nc(SCC(=O)N2CCCCC2)[nH]c1=O,17.7%
20,COc1ccc(-c2nnc(SCC(=O)NC3CCCC3)n2C)cc1,-3.82%
21,Cc1ccc(C(=O)/C=C/c2ccccc2)o1,4.37%
22,Cc1ccc(C(=O)/C=C/c2ccc3c(c2)OCO3)o1,1.84%
23,CC1CCCCN1S(=O)(=O)c1cccc2nonc12 (configuration not stated),-1.08%
24,Cc1nn(Cc2ccccc2Cl)c2sc(C(=O)NC(C)(C)C)cc12,30.5%
25,CCC(CC)NC(=O)c1cc2c(C)nn(Cc3ccccc3Cl)c2s1,-1.27%
26,CCCNC(=O)CCNC(=O)c1ccc(C(C)(C)C)cc1,-4.92%
27,CCCCNC(=O)CCNC(=O)c1ccc(C(C)(C)C)cc1,-8.34%
